From PubChem BioAssay (NCATS)
Results filed as inconclusive are left out. The source made the active and inactive calls. Calls follow the shape of the dose curve; as a rule, active = well fitted cell-killing curve with a large enough effect; inconclusive = small, poorly fitted or top-dose-only effect, or effect the other way; inactive = flat fitted curve, though single readings scatter.

How the values were obtained:
Assay in all cases: Primary qHTS to identify gynecologic anti-cancer compounds using libraries of approved drugs and bioactive compounds (AID 1345084); also: nearly all actives have a fitted effect of over 55% in size
[1] = system: Hek293T; conditions: Gynecologic cancer cell panel viability, ATPlite luminescence, 48 h, control line for the selectivity index; series mostly up to 57.5 µM
Method in brief: (§1)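 ATP-based viability (ATPlite), 1,000 cells/well, 16 h pre-incubation, 48 h compound at 37 C, 5% CO2, 15 min RT before read.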

[2] = system: JEG-3; conditions: Gynecologic cancer cell panel viability, ATPlite luminescence, 48 h; series mostly up to 57.5 µM
Method in brief: as §1

[3] = system: OV90; conditions: Gynecologic cancer cell panel viability, ATPlite luminescence, 48 h; series mostly up to 57.5 µM
Method in brief: as §1

[4] = system: PA-1; conditions: Gynecologic cancer cell panel viability, ATPlite luminescence, 48 h; series mostly up to 57.5 µM
Method in brief: as §1

[5] = system: SKOV3; conditions: Gynecologic cancer cell panel viability, ATPlite luminescence, 48 h; series mostly up to 57.5 µM
Method in brief: as §1

[6] = system: Tov-21-G; conditions: Gynecologic cancer cell panel viability, ATPlite luminescence, 48 h; series mostly up to 57.5 µM
Method in brief: as §1

[7] = system: Tov112D; conditions: Gynecologic cancer cell panel viability, ATPlite luminescence, 48 h; series mostly up to 57.5 µM
Method in brief: as §1
% is scaled to controls: 0 for no effect and ±100 for the full control effect.

COc1cc(C(=O)O[C@H]2[C@@H]3C=CO[C@@H](O[C@@H]4O[C@H](CO)[C@@H](O)[C@H](O)[C@H]4O)[C@@H]3[C@@]3(CO)O[C@@H]23)ccc1O
inactive: Potency [1] | Potency [2] | Potency [3] | Potency [4] | Potency [5] | Potency [6] | Potency [7]

CC(C)C1(OO)C=C2C(=O)CC3C(C)(C(=O)O)CCCC3(C)C2CC1 (stereo unspecified)
inactive: Potency [1] | Potency [2] | Potency [3] | Potency [4] | Potency [5] | Potency [6] | Potency [7]

Clc1ccc(N2C[C@H]3CC[C@@H](C2)N3)nn1
inactive: Potency [1] | Potency [2] | Potency [3] | Potency [4] | Potency [5] | Potency [6] | Potency [7]

C[C@H]1C(=O)O[C@H]2[C@H](O)[C@]34C5OC(=O)[C@]3(O[C@@H]3OC(=O)[C@H](O)C34[C@H](C(C)(C)C)[C@H]5O)C12O (stereo partly specified)
inactive: Potency [1] | Potency [2] | Potency [3] | Potency [4] | Potency [5] | Potency [6] | Potency [7]

COC1CC(O[C@H]2CC[C@@]3(C)C(=CCC4C3C(O)[C@@H](O)[C@]3(C)[C@@H](C(C)=O)CC[C@]43O)C2)OC(C)C1OC1CC(OC)C(OC2OC(C)C(O)C(O)C2O)C(C)O1 (stereo partly specified)
inactive: activity change, negative = cytotoxicity [1] -2.86% [at 11.6 µM] | activity change, negative = cytotoxicity [2] -1.29% [at 11.6 µM] | activity change, negative = cytotoxicity [3] -0.104% [at 11.6 µM] | activity change, negative = cytotoxicity [4] -3.19% [at 11.6 µM] | activity change, negative = cytotoxicity [5] -4.29% [at 11.6 µM] | activity change, negative = cytotoxicity [6] -7.27% [at 11.6 µM] | activity change, negative = cytotoxicity [7] 3.02% [at 11.6 µM]

CC(C)=C1CC[C@]23CO[C@H](C2)[C@@](O)(C(=O)O)CCC13 (stereo partly specified)
inactive: Potency [1] | Potency [2] | Potency [3] | Potency [4] | Potency [5] | Potency [6] | Potency [7]

C=CC(C)(O)CC/C=C(\C)C(=O)O[C@H]1[C@H](O)[C@@H](CO)O[C@@H](OC(=O)[C@]23CCC(C)(C)CC2C2=CCC4[C@@]5(C)CC[C@H](O[C@@H]6O[C@H](CO[C@@H]7OC[C@H](O)[C@H](O)[C@H]7O[C@@H]7OC[C@@H](O)[C@H](O)[C@H]7O)[C@@H](O)[C@H](O)[C@H]6O)C(C)(C)C5CC[C@@]4(C)[C@]2(C)CC3)[C@@H]1OC1OC(C)C(O[C@@H]2OC[C@@H](O)[C@H](O[C@@H]3OC[C@@H](O)[C@H](O)[C@H]3O)[C@H]2O)C(O)C1O (stereo partly specified)
inactive: activity change, negative = cytotoxicity [1] 2.18% [at 6.55 µM] | activity change, negative = cytotoxicity [2] -17.2% [at 6.55 µM] | activity change, negative = cytotoxicity [3] -3.63% [at 6.55 µM] | activity change, negative = cytotoxicity [4] 3.75% [at 6.55 µM] | activity change, negative = cytotoxicity [5] 0% [at 6.55 µM] | activity change, negative = cytotoxicity [6] 5.83% [at 6.55 µM] | activity change, negative = cytotoxicity [7] 1.17% [at 6.55 µM]

C[C@@](O)(COc1ccc(C#N)cc1)C(=O)Nc1ccc(C#N)c(C(F)(F)F)c1
inactive: Potency [1] | Potency [2] | Potency [3] | Potency [4] | Potency [5] | Potency [6] | Potency [7]

COC1CC(=O)C23C(=O)NC(CC(C)C)C2C(C)=C(C)C(OO)C3/C=C(\C)CCC(O)C1O (stereo unspecified)
inactive: Potency [1] | Potency [2] | Potency [3] | Potency [4] | Potency [5] | Potency [6] | Potency [7]

CN[C@H]1[C@H](O)[C@H](O[C@@H]2[C@@H](O)[C@H](O[C@H]3O[C@H]([C@H](C)O)[C@@H](O)[C@H](O)[C@H]3N)[C@@H](N)C[C@H]2N)OC[C@@]1(C)O
inactive: Potency [1] | Potency [2] | Potency [3] | Potency [4] | Potency [5] | Potency [6] | Potency [7]

CCCCCCn1c(=O)c(C(=O)Nc2ccc(C(=O)OCCC)cc2)c(O)c2ccccc21
inactive: activity change, negative = cytotoxicity [1] 10.5% [at 11.6 µM] | activity change, negative = cytotoxicity [2] -0.73% [at 11.6 µM] | activity change, negative = cytotoxicity [3] 9.17% [at 11.6 µM] | activity change, negative = cytotoxicity [4] 1.75% [at 11.6 µM] | activity change, negative = cytotoxicity [5] -0.233% [at 11.6 µM] | activity change, negative = cytotoxicity [6] 0.105% [at 11.6 µM] | activity change, negative = cytotoxicity [7] 27% [at 11.6 µM]

CCN1C[C@]2(COC)[C@H](O)C[C@H](OC)[C@]34[C@@H]5C[C@]6(O)[C@H](OC(=O)c7ccccc7)[C@@H]5[C@@](O)([C@H]([C@H](OC)[C@H]23)[C@@H]14)[C@@H](O)[C@@H]6OC
inactive: Potency [1] | Potency [2] | Potency [3] | Potency [4] | Potency [5] | Potency [6] | Potency [7]

C=C(C)[C@H]1O[C@H]2CC[C@@]3(C)[C@@](O)(CC[C@H]4[C@@H]5OC(C)(C)[C@H]6C[C@@H]7C(=C)Cc8c(Cl)cc9[nH]c(c5c9c8[C@@]76O)[C@@]43C)[C@]23O[C@@H]3[C@H]1O
inactive: Potency [1] | Potency [2] | Potency [3] | Potency [4] | Potency [5] | Potency [6] | Potency [7]

CN(C)CCc1c[nH]c2ccc(CN3CCN(C)S3(=O)=O)cc12
inactive: Potency [1] | Potency [2] | Potency [3] | Potency [4] | Potency [5] | Potency [6] | Potency [7]

C1=C2CCCN[C@H]2[C@@H]2C[C@H]1[C@H]1CCCCN1C2
inactive: Potency [1] | Potency [2] | Potency [3] | Potency [4] | Potency [5] | Potency [6] | Potency [7]

CCc1[nH]c2ccc(OC)cc2c1CCN(C)C
inactive: Potency [1] | Potency [2] | Potency [3] | Potency [4] | Potency [5] | Potency [6] | Potency [7]

COC(=O)C1(C)CCC(=O)C2(C)c3c(O)cc(C(C)C)cc3C(O)C(OC(C)=O)C12 (stereo unspecified)
inactive: Potency [1] | Potency [2] | Potency [3] | Potency [4] | Potency [5] | Potency [6] | Potency [7]

C[C@@H]1C(=O)O[C@H]2[C@H](O)[C@@]34[C@@H]5OC(=O)[C@@]3(O[C@@H]3OC(=O)[C@@H](O)[C@@]34[C@H](C(C)(C)C)[C@H]5O)[C@@]12O
inactive: Potency [1] | Potency [2] | Potency [3] | Potency [4] | Potency [5] | Potency [6] | Potency [7]
